This is an account of results in the supplement of paper PMC8728848.

The sample as a whole holds a higher share of the strongest signals than the screen did.

Assay in all cases: glycan array binding signal (z-score within array); higher = stronger binding
Conditions in all cases: glycan notation: IUPAC condensed, linker removed

Experiment [1] concerns the target Fuc(a1-2)Gal(b1-3)GalNAc(b1-3)Gal(a1-4)Gal(b1-4)Glc. An outline of the steps: (§1)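 From the Consortium for Functional Glycomics database, 3228 arrays were curated, keeping only those whose protein sequence was available. Binding is given as a within-array Z-score averaged across arrays sharing a protein sequence and across linkers. Negative Z-scores can be read as non-binding.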

Experiment [2] has as its target Fuc(a1-2)Gal(b1-3)[Fuc(a1-4)]GlcNAc. Summed up: as §1
Experiment [3] deals with Fuc(a1-2)Gal(b1-4)[Fuc(a1-3)]GlcNAc. An outline of the steps: as §1
Experiment [4] addresses Fuc(a1-2)Gal(b1-4)[Fuc(a1-3)]GlcNAc(b1-2)Man(a1-3)[Fuc(a1-2)Gal(b1-4)[Fuc(a1-3)]GlcNAc(b1-2)Man(a1-6)]Man(b1-4)GlcNAc(b1-4)[Fuc(a1-6)]GlcNAc. Summed up: as §1
Experiment [5] concerns the target Fuc(a1-2)Gal(b1-4)[Fuc(a1-3)]GlcNAc(b1-3)Gal(b1-4)[Fuc(a1-3)]GlcNAc. Summed up: as §1
Experiment [6] concerns the target Fuc(a1-2)Gal(b1-4)[Fuc(a1-3)]GlcNAc(b1-3)Gal(b1-4)[Fuc(a1-3)]GlcNAc(b1-3)Gal(b1-4)[Fuc(a1-3)]GlcNAc. An outline of the steps: as §1
In experiment [7] the target is Fuc(a1-2)[Gal(a1-3)]Gal(b1-3)GlcNAc. Summed up: as §1
In experiment [8] the target is Fuc(a1-2)[Gal(a1-3)]Gal(b1-4)Glc. An outline of the steps: as §1
Experiment [9] has as its target Fuc(a1-2)[Gal(a1-3)]Gal(b1-4)GlcNAc. An outline of the steps: as §1
Experiment [10] concerns the target Fuc(a1-2)[Gal(a1-3)]Gal(b1-4)GlcNAc(b1-2)Man(a1-3)[Fuc(a1-2)[Gal(a1-3)]Gal(b1-4)GlcNAc(b1-2)Man(a1-6)]Man(b1-4)GlcNAc(b1-4)GlcNAc. Summed up:
as §1

Experiment [11] concerns the target Fuc(a1-2)[Gal(a1-3)]Gal(b1-4)[Fuc(a1-3)]GlcNAc. An outline of the steps: as §1
In experiment [12] the target is Fuc(a1-2)[GalNAc(a1-3)]Gal(b1-3)GalNAc(b1-3)Gal(a1-4)Gal(b1-4)Glc. Summed up:
as §1

In experiment [13] the target is Fuc(a1-2)[GalNAc(a1-3)]Gal(b1-4)GlcNAc(b1-2)Man. Summed up: as §1
Experiment [14] concerns the target Fuc(a1-2)[GalNAc(a1-3)]Gal(b1-4)GlcNAc(b1-3)Gal(b1-4)GlcNAc. An outline of the steps: as §1
Experiment [15] has as its target Fuc(a1-4)GlcNAc. An outline of the steps:
as §1

Experiment [16] deals with Fuc(b1-3)GlcNAc. An outline of the steps:
as §1

In experiment [17] the target is Gal(a1-3)Gal(b1-3)GlcNAc(b1-6)GalNAc. Summed up:
as §1

The target of experiment [18] is Gal(a1-3)Gal(b1-4)Glc. Summed up:
as §1

Experiment [19] has as its target Gal(a1-3)Gal(b1-4)GlcNAc. Summed up:
as §1

Experiment [20] deals with Gal(a1-3)Gal(b1-4)[Fuc(a1-3)]GlcNAc. Summed up: as §1
Experiment [21] has as its target Gal(a1-4)Gal(b1-4)GlcNAc(b1-2)Man(a1-3)[Gal(a1-4)Gal(b1-4)GlcNAc(b1-2)Man(a1-6)]Man(b1-4)GlcNAc(b1-4)GlcNAc. An outline of the steps: as §1
Experiment [22] concerns the target Gal(b1-3)[Neu5Ac(b2-6)]GalNAc. An outline of the steps: as §1
Experiment [23] has as its target Gal(b1-4)Gal. Summed up: as §1
Experiment [24] addresses Gal(b1-4)GlcNAc(b1-2)Man(a1-3)Man(b1-4)GlcNAc(b1-4)GlcNAc. Summed up:
as §1

B1: PLU (Photorhabdus luminiscence) (protein)
chain: HHHHHHENLYFQSSIVFASIDPRSNPLQTSSQNYVDIPGLKLDVSKYSNSPCLTALITLNIPTPYASGNNFPGGNFAIVTDQGEQLAYGGFTYSSKIPENSGRMPFTLVARYSLASNVSTIKAQWSNIRGSTVHIDSYASISAVIQCNQLV
As to B1, the “glycan array binding signal (z-score)” value is -0.183 in experiment [1]; 5.25 in experiment [2]; 3.55 in [3]; 0.621 in experiment [4]; 3.58 in experiment [5]; 5.21 in experiment [6]. In addition, the “glycan array binding signal (z-score)” value is 4.43 in experiment [7]; 3.43 in experiment [8]; 3.83 in [9]; 3.78 in experiment [10]; 5.59 in [11]; -0.33 in [12]. Further, the “glycan array binding signal (z-score)” value in [13] was 3.66; in experiment [14], 11.7; in experiment [15] it was 0.546; in experiment [16], -0.329; in experiment [17], -0.253; in experiment [18], -0.284. In addition, the “glycan array binding signal (z-score)” value in [19] is -0.298; in experiment [20], -0.21; in experiment [21], -0.137; in experiment [22], -0.298; in [23], -0.25; in experiment [24], -0.227.
